Source: PubChem (National Center for Advancing Translational Sciences (NCATS))
An excerpt weighted towards active compounds, which were near 9.2% of everything screened.
NPC1 prom act = qHTS Assay for NPC1 Promoter Activators; Huh7 NPC1 promoter luciferase reporter, 24 h; Potency, µM (top dose mostly 9.22 µM), without a hit: at the highest dose activation, hits mostly activators; actives 2.4% (n = 320,000); AID 485313, 2010; note: % of control where 0% means no effect; nearly all actives have a fitted effect of over 60% in size
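In 1536-well qHTS, Huh7 cells harboring an NPC1 promoter–luciferase construct received compound for 24 h; activation was quantified by luminescence following luciferase reagent addition.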
FLuc modulator = qHTS profiling assay for firefly luciferase inhibitor/activator using purifed enzyme and Km concentrations of substrates (counterscreen for miR-21 project). AID 588342, 2011. Luciferin 4-monooxygenase (Photinus pyralis), P08659. actives 6.9% (n = 360,000). Potency, µM (titrated, usually from 57.5 µM), for inactives: top-dose activity change, negative = inhibition, hits mostly inhibitors. purified FLuc, Km substrates, luminescence inhibition;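 note: plate controls were vehicle for no effect and reference inhibitor for full effect; nearly all actives have a fitted effect of over 55% in size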
Target sequence (P08659 whole entry, looked up): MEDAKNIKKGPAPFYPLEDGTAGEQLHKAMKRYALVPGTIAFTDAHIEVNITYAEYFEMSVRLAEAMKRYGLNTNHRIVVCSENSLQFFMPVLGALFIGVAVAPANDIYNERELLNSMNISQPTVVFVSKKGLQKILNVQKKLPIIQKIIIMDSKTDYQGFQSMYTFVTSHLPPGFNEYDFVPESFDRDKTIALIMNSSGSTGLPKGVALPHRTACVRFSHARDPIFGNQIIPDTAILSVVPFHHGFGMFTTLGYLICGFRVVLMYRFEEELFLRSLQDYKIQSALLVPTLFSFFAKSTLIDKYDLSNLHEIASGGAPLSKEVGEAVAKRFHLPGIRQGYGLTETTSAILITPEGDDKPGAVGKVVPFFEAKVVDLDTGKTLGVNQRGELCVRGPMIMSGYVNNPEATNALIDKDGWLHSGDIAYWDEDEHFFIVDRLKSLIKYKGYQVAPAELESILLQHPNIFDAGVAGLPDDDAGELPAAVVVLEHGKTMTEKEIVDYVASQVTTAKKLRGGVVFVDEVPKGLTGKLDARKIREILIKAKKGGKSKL
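Purified P. pyralis luciferase, 10 nM final, with Km-level 10 uM D-luciferin and 10 uM ATP in 50 mM Tris acetate pH 7.5, 10 mM Mg acetate, 0.01% Tween-20, 0.05% BSA; 6-point qHTS titration about 60 µM downward; luminescence read.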
ELG1 genotox = qHTS screen for small molecules that induce genotoxicity in human embryonic kidney (HEK293T) cells expressing luciferase-tagged ELG1; actives 1.3% (n = 330,000); AID 504466, 2011; HEK293T ELG1-luciferase reporter, luminescence, 16 h; Potency, µM (titrated, usually from 46 µM), for inactives: at the top dose activity change, positive = activation, most hits filed as activators; note: % of control where 0% means no effect; nearly all actives have a fitted effect of over 60% in size
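Genotoxic stress is detected as increased luminescence from luciferase-tagged ELG1 in HEK293T cells, measured with ONE-Glo after a 16 hr treatment at 37 °C.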
ELG1 repair inh = qHTS screen for small molecules that inhibit ELG1-dependent DNA repair in human embryonic kidney (HEK293T) cells expressing luciferase-tagged ELG1; HEK293T ELG1-luciferase reporter, luminescence, 16 h; DNA damage induced by 5-fluorouridine; Potency, µM (highest dose often 46.1 µM), inactives show at the highest dose activity change, negative = inhibition, usual class: inhibitors; actives 2.3% (n = 330,000); AID 504467, 2011; note: % is set by controls: 0 for no effect and ±100 for the full control effect; nearly all actives have a fitted effect of over 55% in size
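Step one: seed 2,000 cells per well. Step two: pin-transfer compound or DMSO alongside 5-fluorouridine. Step three: incubate 16 hr, 37 °C, 5% CO2. Step four: add ONE-Glo, wait 30 min, read luminescence.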
SMN2 splice enh = qHTS Assay for Enhancers of SMN2 Splice Variant Expression; actives 2.8% (n = 210,000); AID 1458, 2008; HEK293 SMN2-luciferase splicing reporter, luminescence, 30-36 h; Potency, µM (highest dose often 46.1 µM), inactives show at the highest dose activity change, positive = activation, hits mostly activators; note: % of control where 0% means no effect; nearly all actives have a fitted effect of over 55% in size
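HEK293 cells carry an SMN2 minigene-luciferase reporter in which exon 7 inclusion puts luciferase in frame. Cells were seeded at 2000 cells/well, attached for 10-12 hours, then exposed to compounds for 30-36 hours at 37C before ONE-Glo luminescence.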
Rab9 promoter act = qHTS Assay for Rab9 Promoter Activators; Huh7 Rab9 promoter-luciferase reporter, luminescence, 24 h; Potency, µM (highest dose often 9.22 µM), for inactives: at the highest dose activation, negative = inhibition, usual class: activators; actives 2.8% (n = 320,000); note: % of control where 0% means no effect; nearly all actives have a fitted effect of over 60% in size
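Measured in stably transfected Huh7 cells bearing a Rab9 promoter–luciferase construct: 24 h compound treatment at 37 °C, followed by luminescence detection.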
* marks the source's active call; other numbers are inactive results; ? = inconclusive; . = no result given; ! = a repeat was not active; [ ] = remark or other dose. Calls come from the whole dose curve; as a rule, active = well fitted curve in the direction sought with a large enough effect; inconclusive = small, poorly fitted or top-dose-only effect, or another doubt; inactive = no such curve, though single readings can be large; an effect the other way counts as inactive or inconclusive. Potency is the fitted concentration of half-maximal effect.

SMILES | NPC1 prom act | FLuc modulator | ELG1 genotox | ELG1 repair inh | SMN2 splice enh | Rab9 promoter act
Cc1ccc2c(c1)C(c1ccncc1)=NNC(c1ccc(C(C)C)cc1)=N2 | 1% | -1% | -1% | 9% | -2% | -1%
O=c1[nH]c2ccccc2nc1/C=C/c1ccccc1 | 4µM* | 1.9µM* | ? | ? | . | 1.8µM*
Cn1cccc1CNC(=O)Nc1ccc(Cl)c(Cl)c1 | 4µM* | 8.5µM* | ? | ? | ? | 3.2µM*
CCC(C)(C)NC(=O)C1CCC(CNS(=O)(=O)c2ccc3c(c2)CC(C)N3C(C)=O)CC1 (stereo unspecified) | . | -1% | . | . | . | .
CCC(=O)NC(=S)Nc1ccc(NC(=O)c2ccc([N+](=O)[O-])cc2Cl)cc1 | 0% | 0% | -4% | 5.8µM* | -52% | 1%
CCOC(=O)c1ccc(-c2ccc(/C=N/NC(=O)CN(c3ccccc3Cl)S(C)(=O)=O)o2)cc1 | ? | ? | -6% | ? | 11µM* | ?
COc1cccc(-c2ncc3ccccc3c2COC(=O)c2ccc(C(F)(F)F)cc2)c1 | -1% | 4% | 2% | 21µM* | . | -3%
O=C(Nc1cccc(S(=O)(=O)N2CCCC2)c1)c1ccc2ccccc2n1 | -4% | ? | -12% | 21µM* | -58% | -2%
Cn1c(=O)c2sccc2n2c(CCC(=O)N3CCN(c4cccc(Cl)c4)CC3)nnc12 | . | 0% | . | . | 1% | .
O=C(Nc1ccc(Cn2cccn2)cc1)c1ccc(COc2cccc(Br)c2)cc1 | 0.56µM* | 15µM* | ? | ? | 13µM* | 0.5µM*
CCOC(=O)Cc1csc(NC(=O)c2ccc3c(c2)OCO3)n1 | 0% | 12µM* | 2% | -15% | ? | 0%
c1csc(-c2nn3c(-c4ccncc4)nnc3s2)c1 | -8% | -2% | 0% | -11% | -9% | -1%
Cc1csc(NC(=S)NC(=O)c2ccccc2)n1 | ? | 13µM* | 21µM* | ? | . | ?
CCC(=O)Nc1cccc(NC(=O)c2cccc([N+](=O)[O-])c2C)c1 | 8% | -2% | -3% | 23µM* | -15% | -3%
O=C(Nc1cccc(C(F)(F)F)c1)c1ccc2nc(-c3ccco3)c(-c3ccco3)nc2c1 | 0% | ? | -25% | 21µM* | -11% | -4%
COC(=O)CNc1c(-c2ccccn2)nc2ccc(Br)cn12 | 1.6µM* | 3.4µM* | 1.3µM* | ? | 5µM* | 0.89µM*
CC(=O)Nc1cccc(NC(=O)COc2ccc3c(c2)OCO3)c1 | 5% | 9.5µM* | 9% | ? | . | 28%
CCn1c(C)nc2cc(-c3nc4n(n3)Cc3ccccc3-4)ccc21 | -48% | 0.024µM* | -19% | ? | -65% | -43%
CSc1cccc(NC(=O)Cn2nnc(C(=O)NCCc3ccccc3)c2N)c1 | . | 2% | . | . | . | .
O=C(O)c1cc(N/N=C/c2c(O)ccc3ccccc23)ccc1Cl | 1.6µM* | 2.4µM* | 15µM* | ? | . | 1.4µM*
Cc1sc2ncn(/N=C/c3ccco3)c(=O)c2c1C | 27% | 11µM* | ? | 29% | . | ?
N#C/C(=C\c1ccc(N2CCOCC2)o1)c1ccccc1 | ? | 2.1µM* | ? | ? | 13µM* | ?
COC(=O)[C@@]1(Cc2ccccc2)[C@H]2c3cc(C(=O)N4CCCC4)[nH]c3C[C@H]2CN1C(=O)c1ccccc1 | . | . | . | . | 2% | .
CCOc1ccc(C(=O)Cc2cc(OC)c(OC)cc2[N+](=O)[O-])cc1 | ? | -11% | 12% | 27% | -4% | ?
Cc1nc(NC(=O)CSc2nnnn2C)sc1C | ? | ? | ? | ? | 11µM* | ?
SMILES | NPC1 prom act | FLuc modulator | ELG1 genotox | ELG1 repair inh | SMN2 splice enh | Rab9 promoter act
C=CCn1cnc2c(c1=O)c1nc3ccccc3nc1n2/N=C/c1ccccn1 | 0% | -8% | -10% | 12µM* | -11% | -5%
CCCCN(C(=O)CSc1nnc(Nc2ccccc2)s1)c1c(N)n(CCC)c(=O)[nH]c1=O | -1% | 15µM* | 1% | -5% | . | 2%
CC(=O)Nc1ccc(S(=O)(=O)NCC(=O)OCc2ccccc2)cc1 | -3% | 0% | 9% | ? | 19% | -10%
COC(=O)[C@@]1(Cc2ccc(OC)cc2)[C@@H]2C(=CC(=O)[C@H]2CC(=O)C(=O)N(C)C)CN1C(=O)c1ccccc1 | 0% | 4% | -13% | 9.2µM* | -9% | 2%
Cc1ccccc1NC(=O)c1c(NC(=O)c2ccccc2)sc2c1CCC2 | . | ? | . | . | -17% | .
NC(=O)C1CCN(C(=O)CCC(=O)c2cccs2)CC1 | . | . | 4% | ? | . | .
COc1cc(C(=O)N2CCC(c3nc4ccccc4o3)CC2)cc(OC)c1OC | . | -2% | . | . | . | .
O=C(O)c1ccc2c(=O)n3c(nc2c1)/C(=C/c1ccc(Cl)cc1Cl)CC3 | -3% | -2% | 0% | -8% | . | -10%
COc1ccc(/C(C)=N/Nc2nccnc2Cl)cc1 | ? | 7.6µM* | ? | ? | . | 1.8µM*
CS(=O)(=O)N1CCN(c2ccc(NC(=O)c3ccc(-c4ccc(Cl)cc4)o3)cc2)CC1 | -6% | 0% | 12% | ? | -12% | -12%
CC(/C=N/NC(=O)c1c(Br)cnn1C)=C\c1ccccc1 | 23% | 17µM* | 8% | ? | 14% | 17%
COc1ccc(OCCSCc2nnc(NC(=O)Nc3ccc(Cl)cc3)s2)cc1 | -3% | -6% | -2% | -16% | -24% | -8%
COc1cc(C)ccc1OCc1cc(C(=O)NC(C)Cn2cncn2)no1 (stereo unspecified) | 2.2µM* | ? | ? | ? | . | 1.6µM*
COc1cc(-c2c(-c3ccsc3)sc3ccccc23)cc(OC)c1OC | 1% | 0% | -1% | 27% | . | -2%
COc1cccc(Nc2ccc3cc(S(=O)(=O)N4CCC(C)CC4)ccc3n2)c1 | . | -1% | . | . | . | .
NC(=O)c1ccc(NC(=O)c2ccc(CN3CCOCC3)cc2)cc1 | 15% | -18% | 18% | ? | 22% | -1%
C[N+](C)(C)C(Cc1ccccc1)C(=O)[O-] (stereo unspecified) | -4% | 3% | -2% | 7% | . | -2%
CN(C)/C=C/C(=O)c1cnc(-c2cccc(Cl)c2)s1 | 3.2µM* | 12µM* | ? | ? | 14µM* | 1.3µM*
